Measurements from PubChem BioAssay (NCATS).
Inconclusive results are not listed. Active and inactive are the calls of the source. The call rests on the fitted dose curve; in most records, active means well fitted curve in the direction sought with a large enough effect; inconclusive means small, poorly fitted or top-dose-only effect, or another doubt; inactive means no such curve, though single readings can be large; an effect the other way counts as inactive or inconclusive. Non-standard residues stand in square brackets, D forms with d. Residues, ends and D or L forms follow the SMILES beside them. *: point of attachment. Nva = CCC[C@H](N)C(=O)O; Cbz = O=C(OCc1ccccc1)*

Key:
MCC-26 = test: qHTS assay to identify novel small-molecules to repurpose for Merkel cell carcinoma treatment (AID 1296009); settings: MCC and control cell lines, CellTiter-Glo viability, 72 h; series mostly up to 46 µM; further: nearly all actives have a fitted effect of over 60% in size; further: potency means the concentration at half of the fitted maximal effect
In short: (§1)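 Cell viability, measured as CellTiter-Glo luminescence, was normalized between DMSO and no-cell wells. The cells had been exposed to 8- or 11-point compound dilutions for 72 hr at 37 degree celsius.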

MKL-1 = test: as above; settings: MCC and control cell lines, CellTiter-Glo viability, 72 h; series mostly up to 46 µM
In short: as §1

NIH3T3 = test: as above; settings: MCC and control cell lines, CellTiter-Glo viability, 72 h; at 44.8 µM (top of the series) unless noted
In short: as §1

UISO = test: as above; settings: MCC and control cell lines, CellTiter-Glo viability, 72 h; series mostly up to 46 µM
In short: as §1

WaGa = test: as above; settings: MCC and control cell lines, CellTiter-Glo viability, 72 h; series mostly up to 46 µM
In short: as §1

MKL-2 = test: as above; settings: MCC and control cell lines, CellTiter-Glo viability, 72 h; series mostly up to 46 µM
In short: as §1

C33A = test: Primary qHTS to identify gynecologic anti-cancer compounds using libraries of approved drugs and bioactive compounds (AID 1345084); settings: Gynecologic cancer cell panel viability, ATPlite luminescence, 48 h; series mostly up to 57.5 µM; further: nearly all actives have a fitted effect of over 55% in size
In short: (§2)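 Five-point cytotoxicity, 48 h drug exposure at 37 C, 5% CO2, on cells seeded 16 h beforehand. ATP content read by ATPlite luminescence.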

CASKI = test: as above; settings: Gynecologic cancer cell panel viability, ATPlite luminescence, 48 h; series mostly up to 57.5 µM
In short: as §2

Es-2 = test: as above; settings: Gynecologic cancer cell panel viability, ATPlite luminescence, 48 h; series mostly up to 57.5 µM
In short: as §2

HeLa = test: as above; settings: Gynecologic cancer cell panel viability, ATPlite luminescence, 48 h; series mostly up to 57.5 µM
In short: as §2
On the % scale 0 is the no-effect control and ±100 the full control effect.

CC(C)(C)[C@H](NC(=O)c1ccc(N)c(Cl)c1)C(=O)N1CCC[C@@H]1C(=O)N[C@H](C#N)CC(=O)O
inactive: activity change, negative = cytotoxicity (MCC-26) -4.4% [at 4.84 µM] | activity change, negative = cytotoxicity (MKL-1) 0.918% [at 4.84 µM] | outcome (NIH3T3) inactive [at 4.96 µM] | activity change, negative = cytotoxicity (UISO) 4.89% [at 4.84 µM] | activity change, negative = cytotoxicity (WaGa) -0.0966% [at 4.84 µM]

O=C(O)CCCCC(CCSCc1ccccc1)SCc1ccccc1 (configuration not stated)
active: Potency (WaGa) 13.2 µM
inactive: Potency (MCC-26) | Potency (MKL-1) | Potency (UISO)

C[N+]1(C)[C@@H]2C[C@@H](OC(=O)C(O)(c3cccs3)c3cccs3)C[C@H]1[C@@H]1O[C@@H]12
inactive: Potency (MCC-26) | Potency (MKL-1) | Potency (MKL-2) | Potency (UISO) | Potency (WaGa) | Potency (C33A) | Potency (CASKI) | Potency (Es-2) | Potency (HeLa)

C[C@H](NCc1ccc(OCc2cccc(F)c2)cc1)C(N)=O
active: Potency (MCC-26) 20.9 µM | Potency (MKL-1) 10.5 µM | Potency (UISO) 16.6 µM | Potency (WaGa) 18.7 µM

Nc1ccn(C2CO[C@H](CO)O2)c(=O)n1 (some centres not stated)
inactive: Potency (MCC-26) | Potency (MKL-1) | Potency (MKL-2) | Potency (UISO) | Potency (WaGa) | Potency (C33A) | Potency (CASKI) | Potency (Es-2) | Potency (HeLa)

CC(=O)O[C@]1(C(C)=O)CC[C@H]2[C@@H]3C=C(C)C4=CC(=O)CC[C@]4(C)[C@@H]3CC[C@@]21C
inactive: Potency (MCC-26)
active: Potency (MKL-1) 3.32 µM | Potency (MKL-2) 2.35 µM | Potency (WaGa) 1.87 µM

Cc1ccccc1C(=O)Nc1ccc(C(=O)N2CCCC(O)c3cc(Cl)ccc32)c(C)c1 (configuration not stated)
inactive: Potency (MCC-26) | Potency (MKL-1) | Potency (MKL-2) | Potency (UISO) | Potency (WaGa) | Potency (C33A) | Potency (CASKI) | Potency (Es-2) | Potency (HeLa)

CCC[C@@H](C=O)NC(=O)[C@H](CC(C)C)NC(=O)[C@H](CC(C)C)NC(=O)OCc1ccccc1 (Cbz-Leu-Leu-[Nva]-aldehyde)
active: Potency (MCC-26) 3.32 µM | Potency (MKL-1) 1.32 µM | Potency (MKL-2) 0.833 µM | Potency (UISO) 2.64 µM | Potency (WaGa) 0.833 µM

c1cc(N[C@@H]2CCNC2)nc(-c2cnc3ccc(-c4cn[nH]c4)cn23)c1
inactive: Potency (MCC-26) | Potency (Es-2) | Potency (HeLa)
active: Potency (MKL-1) 8.33 µM | Potency (MKL-2) 7.43 µM | Potency (UISO) 16.6 µM

CCc1cc(C(C)=NOCc2ccc(C3CCCCC3)c(C(F)(F)F)c2)ccc1CN1CC(C(=O)O)C1
active: Potency (MKL-2) 6.62 µM
inactive: Potency (MCC-26) | Potency (MKL-1) | Potency (WaGa)

CN(CC(=O)N(Cc1ccc(C2CCCCC2)cc1)c1ccc(C(=O)O)c(O)c1)S(=O)(=O)c1c(F)c(F)c(F)c(F)c1F
inactive: Potency (MCC-26) | outcome (NIH3T3) | Potency (UISO)
active: Potency (MKL-1) 8.33 µM | Potency (WaGa) 6.62 µM

CN(N=O)C(=O)N[C@H]1C(O)OC(CO)[C@@H](O)[C@H]1O (some centres not stated)
inactive: Potency (MCC-26) | Potency (MKL-1) | Potency (MKL-2) | Potency (UISO) | Potency (WaGa)

COc1cccc2c1C(=O)c1c(O)c3c(c(O)c1C2=O)C[C@@](O)(C(=O)CO)C[C@H]3O[C@H]1C[C@H](N)[C@H](O)[C@H](C)O1
active: Potency (MCC-26) 2.35 µM | Potency (MKL-1) 0.118 µM | Potency (WaGa) 0.0743 µM

Cc1cnc(NC(=O)Nc2cc(Br)c(C)cc2OC[C@@H]2CNCCO2)cn1
inactive: Potency (MCC-26) | Potency (MKL-2) | Potency (WaGa)

C=CC[C@@H]1C=C(C)C[C@H](C)C[C@H](OC)[C@H]2O[C@@](O)(C(=O)C(=O)N3CCCC[C@H]3C(=O)O[C@H](C(C)=C[C@@H]3CC[C@H](O)[C@H](OC)C3)[C@@H](C)[C@@H](O)CC1=O)[C@@H](C)C[C@@H]2OC
inactive: Potency (MCC-26) | outcome (NIH3T3)

COc1cc(C[C@@H](CO)[C@H](CO)Cc2ccc(O)c(OC)c2)ccc1O
active: Potency (MKL-2) 16.6 µM
inactive: Potency (MCC-26) | outcome (NIH3T3)

Nc1nc(=O)n([C@H]2C[C@H](O)[C@@H](CO)O2)cc1F
active: Potency (UISO) 0.209 µM | Potency (WaGa) 0.0935 µM
inactive: Potency (MCC-26) | Potency (MKL-2)

CCN(CC)CCCCNc1ncc2c(n1)N(C)C(=O)N(c1c(Cl)c(OC)cc(OC)c1Cl)C2
inactive: Potency (MCC-26) | Potency (MKL-1) | Potency (WaGa)

CC(=O)ON=C1C(c2c(O)[nH]c3cc(Br)ccc23)=Nc2ccccc21
inactive: Potency (MCC-26) | Potency (MKL-2)

CCOC(=O)[C@@H](N)Cc1ccc(-c2cc(O[C@H](c3ccc(Cl)cc3-n3ccc(C)n3)C(F)(F)F)nc(N)n2)cc1
inactive: Potency (MCC-26) | Potency (MKL-1) | Potency (UISO) | Potency (WaGa) | Potency (C33A) | Potency (CASKI) | Potency (Es-2) | Potency (HeLa)

CN(C)c1ccc2cc(C(=O)N[C@@H](CCCN=C(N)CCl)C(=O)NCc3ccccc3)ccc2c1
inactive: Potency (MCC-26)
active: Potency (MKL-2) 26.4 µM | Potency (UISO) 13.2 µM

N#Cc1c(C2CCNCC2)cc(-c2c(O)cccc2OCC2CC2)nc1N
inactive: Potency (MCC-26) | Potency (MKL-1) | Potency (C33A) | Potency (Es-2) | Potency (HeLa)

NC(=NCCCCCCN=C(N)N=C(N)Nc1ccc(Cl)cc1)N=C(N)Nc1ccc(Cl)cc1
active: Potency (MKL-2) 11.8 µM
inactive: Potency (MCC-26)

CC(Cc1ccc(O)c(O)c1)(NN)C(=O)O (configuration not stated)
inactive: Potency (MCC-26) | Potency (MKL-1) | Potency (UISO) | Potency (WaGa)

COC(=O)[C@@H]1[C@H]2C[C@@H]3c4[nH]c5ccccc5c4CCN3C[C@@H]2CC[C@@H]1O
inactive: Potency (MCC-26) | Potency (MKL-1) | Potency (UISO) | Potency (WaGa)

COc1cccc2c1C(=O)c1c(O)c3c(c(O)c1C2=O)C[C@@](O)(C(=O)CO)C[C@@H]3O[C@H]1C[C@H](N)[C@H](OC2CCCCO2)[C@H](C)O1 (some centres not stated)
active: Potency (MCC-26) 3.72 µM | Potency (MKL-1) 2.64 µM | Potency (UISO) 1.66 µM | Potency (WaGa) 1.66 µM

C[C@@]12C(=O)OC(=O)[C@@]1(C)C1CCC2O1
active: Potency (MCC-26) 6.62 µM | Potency (MKL-2) 4.18 µM | Potency (WaGa) 2.96 µM
